Hits are enriched below; roughly 21% of the tested compounds scored in any of these assays.
CHX counter: counter-screen hit for Shiga toxin inhibitors, cycloheximide | cell reporter, cycloheximide protein synthesis inhibition counterscreen | 300,000 tested, 12% active | max response, %; in the data active = max response mostly above about 13%, no sharp cut-off; inactive = mostly below about 14%; also: read at 38.3 µM for the half of the compounds with a filed dose; 0% is about no effect
HCV inhibitor: blocks hepatitis C virus; Huh7.5.1 HCVcc-Cre infection, luciferase reporter, 44 h; Potency, µM (doses to about 41.8 µM), for the others: at the top dose activity change, negative = inhibition, usual class: inhibitors; 340,000 tested, 3.4% active; AID 651820; also: potency is read from the fitted curve at half-maximal effect; % is scaled to controls: 0 for no effect and ±100 for the full control effect
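Seed cells (1,000/well) for 4 h; treat with compound and infect with HCVcc-Cre, moi about 0.5. Incubate 44 h, then detect luciferase activity.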
AMA1-RON2 inh: inhibitors of Plasmodium falciparum AMA1-RON2 interaction. AlphaScreen AMA1-biotinylated RON2 peptide binding. Potency, µM (top dose mostly 58.2 µM), without a hit: at the highest dose activity change, negative = inhibition, usual class: inhibitors. 360,000 tested, 0.2% active. AID 720542;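 also: potency is read from the fitted curve at half-maximal effect; 0% = vehicle wells and -100% = peptide control; nearly all actives have a fitted effect of over 45% in size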
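AMA1 (3D7) with his tag at 25 nM final met compounds first, then biotinylated RON2 peptide at 25 nM; detection used donor plus acceptor beads, 10 µg/mL apiece, read by AlphaScreen after 30 min at room temperature.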
Pf growth 48h: inhibits P. falciparum growth in the first generation, 48 h; P. falciparum luciferase growth in erythrocytes, 48 h; Potency, µM (highest dose often 28.7 µM), for the others: at the highest dose activity change, negative = inhibition, usual class: inhibitors; 310,000 tested, 5.9% active; AID 504832; also: potency is read from the fitted curve at half-maximal effect; % is scaled to controls: 0 for no effect and ±100 for the full control effect
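Compounds are pin-transferred into medium, infected erythrocytes (2% hematocrit, 0.1% parasitemia final) are added, and plates sit one parasite generation at 37 C in 5% CO2. Detection reagent is then added and luminescence measured.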
Shiga inhibitor: inhibitors of Shiga toxin in Vero cells; 290,000 tested, 9.2% active; Vero cells, Shiga toxin protein synthesis inhibition reporter; inhibition, % at 38.7 µM; in the data active = inhibition mostly above about 28%, no sharp cut-off; inactive = mostly below about 43%; also: 0% is about no effect
Pf growth 96h: P. falciparum growth inhibition at 96 hour, primary screen for plastid delayed-death inhibitors; P. falciparum luciferase reporter growth, 96 h; Potency, µM (top dose mostly 28.7 µM), without a hit: at the top dose activity change, negative = inhibition, actives largely listed as inhibitors; 320,000 tested, 6.9% active; also: potency is read from the fitted curve at half-maximal effect; % is scaled to controls: 0 for no effect and ±100 for the full control effect
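Two-generation exposure (96 h) targets delayed-death phenotype. Reporter parasites carrying integrated firefly luciferase, in red cells at 2% hematocrit and 0.05% parasitemia final, kept at 37 C, 5% CO2; luminescence loss indicates inhibition.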
The depositor's hits bear a star; i = inactive; ? = inconclusive; . = not tested or not shown; + = active, no number; [ ] = dose if it differs, or a comment. Unless noted, calls follow the shape of the dose curve; as a rule, active = well fitted curve in the direction sought with a large enough effect; inconclusive = small, poorly fitted or top-dose-only effect, or another doubt; inactive = no such curve, though single readings can be large; an effect the other way counts as inactive or inconclusive.

SMILES	CHX counter	HCV inhibitor	AMA1-RON2 inh	Pf growth 48h	Shiga inhibitor	Pf growth 96h
CCN(CC)S(=O)(=O)c1ccc2oc(Nc3ccc4c(c3)OCCO4)nc2c1	12	10µM*	14%	?	41	.
COc1ccc(-c2cn(CC[C@@H]3CC[C@H](NC(=O)Cc4ccccn4)[C@@H](CO)O3)nn2)cc1	.	.	33%	.	.	.
CC(C)(C)c1ccc(S(=O)(=O)N2CCN(CC(=O)N3CC(=O)Nc4ccccc43)CC2)cc1	.	-6%	-6%	12µM*	.	?
Cc1cc(C)cc(N(CCC#N)C(=O)COC(=O)c2ccccc2SCC(=O)N2CCCC2)c1	1	0%	5%	?	9	12µM*
Cc1cc2ccccc2n1CCNC(=O)C1CCCCC1	1	-14%	-5%	4%	9	-4%
CC(=O)c1ccc(NC(=S)NC2CCCC(C)C2C)cc1 (centres undefined)	17*	7%	8%	13%[5.75 µM]	48*	3%
COc1ccc(-c2cn(-c3ccccc3)c3[n+]2CCS3)cc1	2	?	20%	0.93µM*	18	0.1µM*
O=C(Nc1ccc(F)c(Cl)c1)c1ccc2sc([C@@H]3O[C@H](CO)[C@H](O)[C@H](O)[C@H]3O)nc2c1	.	.	11%	.	.	.
CCOc1ccc(NC(=O)C(c2ccccn2)N(C(=O)CCl)c2ccc(OC)cc2)cc1 (centres undefined)	55*	8%	16%	-79%	77*	?
CC1CN(C(=O)CCC(=O)NCc2ccccc2)c2ccccc2O1 (centres undefined)	5	4%	3%	12%	6	-3%
COC(=O)COc1ccc(NC(=O)c2ccco2)cc1	16*	31%	0%	7%	22	0%
Cc1cccc(NC(=O)CSCC(=O)Nc2ccc(N3CCOCC3)cc2N2CCOCC2)c1	.	-2%	0%	.	.	.
CCn1cc(S(=O)(=O)Nc2ccc3c(c2)OCCO3)cn1	76*	-13%	4%	104%	77*	21%
COc1ccc(C2NCCc3c2[nH]c2ccccc32)cc1COc1ccc(F)cc1 (centres undefined)	-11	10µM*	-6%	?	-23	?
CCCN(C(=O)CSc1nc2ccccc2n1CC)C1CCS(=O)(=O)C1 (centres undefined)	9	13%[8.37 µM]	-7%	?	-12	?
Cc1cccc(/C=N/n2c(C)nc3ccccc3c2=O)c1	22*	-2%	0%	17%	100*	50%
Cc1csc2c(N3CCCCC3)ncnc12	30*	-5%	8%	36%	44	20%
O=C(C(=O)N1CCC(Cc2ccccc2)CC1)c1cccs1	.	.	7%	.	.	.
COC(=O)[C@@]12CCCCN1[C@H](c1ccc(-c3ccc(C(C)=O)cc3)cc1)[C@@H]1C(=O)N(C)C(=O)[C@@H]12	.	1%	-1%	?	.	?
O=S1(=O)C=C(Oc2ccc(F)cc2)c2ccccc21	11*	12%	-9%	3%	27*	75%
Cc1c(CCOC(=O)C23CC4(C)CC(C)(CC(C)(C4)C2)C3)sc[n+]1CC(=O)c1ccccc1	-7	12%	-8%	?	-11	10%
CC(=O)OC1CC2CCC1(C)C2(C)C (centres undefined)	-3	.	.	-7%	-4	12%
N#Cc1c(NC(=O)C2CC=CCC2C(=O)O)sc2c1CCCCCC2 (centres undefined)	-6	2%	-22%	7%	11	-42%
CC(C(=O)NCC1CCCO1)n1cc([N+](=O)[O-])cn1 (centres undefined)	1	8%	2%	1%	2	?
COc1ccccc1C1=Nn2c(nnc2-c2cccc(OC)c2OC)SC1	-2	.	.	.	16	.
SMILES	CHX counter	HCV inhibitor	AMA1-RON2 inh	Pf growth 48h	Shiga inhibitor	Pf growth 96h
O=C(NCC(c1cccs1)N1CCOCC1)C1CCN(S(=O)(=O)c2c(Cl)cccc2Cl)CC1 (centres undefined)	.	?	1%	13µM*	.	?
Cc1cc(C(=O)Nc2ccc(Cl)c(S(=O)(=O)N3CCOCC3)c2)c2ccccc2n1	.	?	-19%	?	.	?
CC(C)(C)OC(=O)C(C)(C)O/N=C(\C(=O)O)c1csc(N)n1	-2	9%	-8%	-2%	17	13%
O=C(Nc1nc2cc3c(cc2s1)OCCO3)c1ccncc1	33*	?	0%	i	121*	110%
O=C(O)/C=C\C(=O)Nc1cccc(C(=O)Nc2cccc(O)c2)c1	28*	15%	-17%	78%	77*	38%
CN(C)c1ccc(C(=O)Nc2ccc(S(=O)(=O)NC3=NCCCCC3)cc2)cc1	-7	-22%	-26%	?	-17	12µM*
CCOc1cc(NC(=S)NCCCN2CCOCC2)c(OCC)cc1NC(=O)C1CCCCC1	-3	-56%	4%	7%	-13	27%
COc1cc([C@@H]2CC=C(C(=O)O)[C@H](c3cccc(Cl)c3)N2S(=O)(=O)c2ccc(C)cc2)cc(OC)c1OC	.	13%	-1%	?	.	13µM*
CC(NC(=O)Cc1ccsc1)c1ccc(Cl)cc1Cl (centres undefined)	8	-6%	18%	?	-8	?
CC(NCCN(C)C)C(=O)C12CC3CC(CC(C3)C1)C2 (centres undefined)	1	5%	33%	?	22	5.9µM*
CCOC(=O)N1CCN(Cc2nc(-c3cccc(Cl)c3)no2)CC1	-3	-2%	1%	11%	7	2%
Cc1ccc(NC(=O)CSCC(=O)Nc2cc(Cl)ccc2N2CCOCC2)cc1	.	?	18%	-6%	.	-2%
Cn1c(N)nc2ccccc2c1=O	-3	8%	-13%	19%	27	12%
CCOC(=O)/C(=N/Nc1ccc(OC)cc1)N1CCCc2ccccc21	21	-3%	22µM*	?	41*	?
Cc1ccc(-c2nc3c(c(SCC(=O)N4CCOCC4)n2)COC(C)(C)C3)cc1	.	7%	-9%	.	.	.
COc1ccc(NS(=O)(=O)c2ccc(C(=O)N(C)Cc3cccs3)cc2)cc1	.	?	-8%	?	.	?
CCOc1ccccc1NS(=O)(=O)N(C)C	-3	23%	2%	.	-19	13µM*
Cc1ccnc(NS(=O)(=O)c2ccc(NC(=O)c3cc(=O)c4ccccc4o3)cc2)n1	-2	21%	13%	-3%	-2	?
C#CCOCCOCCOCCNc1nc(N2CCN(C(=O)CCCCCCCCCCNC(=O)[C@H]([C@@H](C)CC)n3cc(CCCCN=C(N)N)nn3)CC2)nc(N2CCN(C(=O)CCCCCCCCCCNC(=O)[C@H](CCCCN)n3cc(C[C@@H](C)CC)nn3)CC2)n1	.	?	.	9.3µM*	.	5.2µM*
O=c1ccnc(SCCc2ccc([N+](=O)[O-])cc2)[nH]1	.	4%	-2%	.	.	.
Cc1cc(NC(=O)c2cccc(COc3ccc(Br)cc3)c2)no1	112*	?	5%	233%	+	-21%

Screens from PubChem.
